Compound activity: PubChem, National Center for Advancing Translational Sciences (NCATS)
Sampled rows, rich in hits. Any-hit rate of the full collection: about 2.4%.
D2 PAM-1: positive allosteric modulators of human D2 dopamine receptor; potentiation, % at 10 µM; P14416; HEK293 T-REx D2, calcium flux, EC20 dopamine potentiation; 0.34% of 340,000 active;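 active = potentiation over 3 SD above the plate norm, cut at about 30% in these data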; also: 0% is about no effect
Target sequence (P14416 whole entry, looked up): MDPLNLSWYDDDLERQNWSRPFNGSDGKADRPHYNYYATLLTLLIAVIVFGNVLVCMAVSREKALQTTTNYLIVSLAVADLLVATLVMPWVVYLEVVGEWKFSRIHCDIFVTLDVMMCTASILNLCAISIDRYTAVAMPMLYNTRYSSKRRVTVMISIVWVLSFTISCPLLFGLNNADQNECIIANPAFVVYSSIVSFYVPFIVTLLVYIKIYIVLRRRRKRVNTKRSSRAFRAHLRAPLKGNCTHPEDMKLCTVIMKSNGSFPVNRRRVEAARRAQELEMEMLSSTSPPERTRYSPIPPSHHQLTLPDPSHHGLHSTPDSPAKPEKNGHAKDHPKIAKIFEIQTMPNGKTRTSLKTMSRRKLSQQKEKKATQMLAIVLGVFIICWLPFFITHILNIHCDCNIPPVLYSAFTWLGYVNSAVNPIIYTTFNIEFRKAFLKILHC
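Cells plated with tetracycline inducer and held overnight at 30 C; calcium dye loaded 30–90 min at room temperature; baseline taken, compound added and read 180 s; EC20 dopamine then added and read 180 s.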
D2 ag-1: human D2 receptor agonism in beta-arrestin assay; 0.084% of 360,000 active; activation, % (no concentration beside the values); DiscoveRx PathHunter D2 beta-arrestin, luminescence, 90 min; 100% = 57 uM dopamine signal; in the data active = activation above about 40%; inconclusive = between about 15% and that limit
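Agonist mode: compounds alone added to overnight-plated D2 PathHunter cells for 90 min at 37 C, with 57 uM final dopamine (EC100) defining full response. Beta-arrestin recruitment detected by chemiluminescent reagent, read after 1 h at ambient temperature.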
D2 ag-2: activates the human D2 dopamine receptor; activation, % at 2 µM; HEK293 T-REx D2 cells, calcium flux agonist mode; P14416; 0.53% of 340,000 active;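 active = activation over 3 SD above normal in the single-dose calcium agonist read, cut at about 30% in these data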; also: 0% is about no effect
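Agonism scored from kinetic calcium signal (1 read/sec, 180 s) following compound pin transfer, after a 10 s baseline. Cells: HEK293 Trex line expressing inducible D2 receptor coupled to calcium, dye-loaded after overnight culture at 30 C.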
D2 PAM-2: positive allosteric modulators of human D2 dopamine receptor | P14416 | DiscoveRx D2 beta-arrestin cells, luminescence, 90 min; 100% = 57 uM dopamine signal | potentiation, % (test concentration not listed) | 0.23% of 360,000 active | AID 624464; in the data active = potentiation above about 50%; inconclusive = mostly about 30% to 49%
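PathHunter beta-arrestin assay in DiscoveRx D2 cells. Compounds were added with an EC20 of dopamine (50 nM final) for 90 min at 37 deg C. Luminescence was read 1 h after detection reagent, with 57 uM dopamine as the EC100 control.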
D2 antagonist: antagonizes the human D2 dopamine receptor. P14416. 2% of 340,000 active. inhibition, % at 10 µM. AID 485344. HEK293 TREx D2 cells, calcium flux, dopamine EC80; in the data active = inhibition above about 30%; inactive = below that, where a call was filed; also: 0% is about no effect
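HEK293 T-REx D2 cells, tet-induced, calcium dye no-wash. Cpd pintool add, 180 s kinetic, then EC80 DA, 180 s kinetic. Ca flux read.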
An asterisk follows results filed as active.

Screening Cc1ccn(CCSCC(=O)O)n1 returned D2 PAM-1 -9, D2 ag-1 4, D2 ag-2 0, D2 PAM-2 8 and D2 antagonist 11.
For Cc1ccc(C)c(N(CC(=O)NC2CCCC2)C(=O)CCC(=O)Nc2cc(C)on2)c1 the results were D2 PAM-1 -24, D2 ag-1 0, D2 ag-2 0, D2 PAM-2 -1 and D2 antagonist 36*.
CC(C)CNC(=O)COC(=O)c1ccc([N+](=O)[O-])cc1Cl was read as D2 PAM-1 0, D2 ag-1 3, D2 ag-2 -1, D2 PAM-2 57* and D2 antagonist -6.
For CCCCCC(C)NC(=O)c1ccoc1C (stereo not given) the results were D2 PAM-1 -14, D2 ag-1 -3, D2 ag-2 0, D2 PAM-2 -2 and D2 antagonist 40*.
Cc1ccc(-c2nn(-c3cccc(F)c3)cc2CN2CCN(c3ccccn3)CC2)o1 was read as D2 PAM-1 -26, D2 ag-1 -4, D2 ag-2 7, D2 PAM-2 -18 and D2 antagonist 80*.
`CCOc1cc(C(=O)NCCN2CCOCC2)cc(OCC)c1OCC` gave D2 PAM-1 42*, D2 ag-1 -3, D2 ag-2 -2, D2 PAM-2 -13 and D2 antagonist 18.
Screening Cc1ccc(C)c(CSc2cn(CC(=O)N3CCCC3)c3ccccc23)c1 returned D2 PAM-1 -4 and D2 ag-2 0.
`C=CCc1cc(OC)ccc1OCCOCCN1CCc2ccccc2C1` gave D2 PAM-1 -25, D2 ag-1 0, D2 ag-2 -1, D2 PAM-2 -18 and D2 antagonist 84*.
For CC1=C(C(N)=O)C(c2cccnc2)n2nc(SCc3ccccc3Cl)nc2N1 (stereo not given) the results were D2 PAM-1 0, D2 ag-1 0, D2 ag-2 -2, D2 PAM-2 1 and D2 antagonist 35*.
Cc1ccc(O)c(C(=O)c2cnc3c(c2)c(C)nn3C)c1 was read as D2 PAM-1 -11, D2 ag-1 -1, D2 ag-2 0, D2 PAM-2 -5 and D2 antagonist 1.
For O=c1cc(N2CCCC2)[nH]c(=O)n1-c1ccc(Cl)cc1 the results were D2 PAM-1 -5, D2 ag-1 -6, D2 ag-2 0, D2 PAM-2 -5 and D2 antagonist 1.
CCOC(=O)c1ccc(NC(=O)CCCn2c(=O)c3cccn3c3cccnc32)cc1 was read as D2 PAM-1 5 and D2 ag-2 0.
CCOC(=O)CC1C(=O)NCCN1C(=O)c1ccc(C)cc1 (stereo not given) was read as D2 PAM-1 -2, D2 ag-1 -3, D2 ag-2 0, D2 PAM-2 26 and D2 antagonist 8.
Screening NC(=O)[C@@H]1[C@@H]2C(=O)N(c3ccc(F)cc3)C(=O)[C@@H]2[C@H]2C=Cc3ccccc3N21 returned D2 PAM-1 12, D2 ag-1 -4, D2 ag-2 1, D2 PAM-2 -10 and D2 antagonist -15.
For COc1cc(C2=NOC(C(=O)Nc3ccc(C)cc3)C2)cc(OC)c1OC (stereo not given) the results were D2 PAM-1 11, D2 ag-1 -3, D2 ag-2 -1, D2 PAM-2 9 and D2 antagonist 57*.
For CCOC(=O)C(=O)Nc1ccc(S(=O)(=O)Nc2nccc(C)n2)cc1 the results were D2 ag-1 -4 and D2 PAM-2 -5.
For COc1ccc(C(=O)c2c(C(F)(F)F)oc3c2C(=O)c2ccccc2C3=O)cc1OC the results were D2 PAM-1 5, D2 ag-1 inconclusive, D2 ag-2 2, D2 PAM-2 inconclusive and D2 antagonist 31*.
`COCCCNc1nc(N)c([N+](=O)[O-])c(NC2CCCCC2)n1` gave D2 PAM-1 20, D2 ag-1 0, D2 ag-2 4, D2 PAM-2 -4 and D2 antagonist 30*.
Screening O=C(O)/C=C/c1ccc(-c2cccc(C(F)(F)F)c2)o1 returned D2 PAM-1 43*, D2 ag-1 -4, D2 ag-2 -1, D2 PAM-2 1 and D2 antagonist -5.
COc1cn(CC(=O)Nc2cc(C)ccc2C)c(CN2CCCCC2)cc1=O was read as D2 PAM-1 6 and D2 ag-2 0.
Screening Cc1ccc(OCC(O)CN2CCN(CC(O)COc3ccc(C)cc3)CC2)cc1 (stereo not given) returned D2 PAM-1 6, D2 ag-1 -1, D2 ag-2 1, D2 PAM-2 -26 and D2 antagonist 9.
